Measurements reported in PubChem BioAssay AID504753 (Sanford-Burnham Center for Chemical Genomics, 2011).
Out of some 2,400 compounds screened, about 820 (34%) were called active. Only a sample is shown. Unmarked numbers belong to inactive results.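 Rule for the calls: active = inhibition of at least 50% at 20 µM in any single replicate; inactive = the rest.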

tested on: glucose-6-phosphate dehydrogenase-6-phosphogluconolactonase (PfGluPho), Plasmodium falciparum 3D7; test: malaria parasite PfGluPho enzyme inhibition – biochemical, fluorescence intensity, single concentration, confirmation (AID 504753); conditions: recombinant PfGluPho, NADPH-diaphorase-resazurin fluorescence; at 20 µM; hits give high values;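 note: 0% = DMSO with substrate and 100% = DMSO lacking glucose-6-phosphate substrate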

For `COc1ccc(CCn2c(NN=C3CCCC3)nc3c2c(=O)[nH]c(=O)n3C)cc1`, the inhibition was 61.9% (active).
With `CC(C)(C)NC(=O)COc1ccc(CNc2ccc3[nH]c(=O)[nH]c3c2)cc1` the inhibition was 66.8% (active).
`c1ccc(-c2cn3c(n2)CCc2ccc4cccnc4c2-3)cc1` was tested, and the inhibition was 56.4% (active).
With `COc1ccc2c(c1)c(=Cc1ccc(N(C)C)cc1)c1cc(-c3ccccc3)[n+](C)n12` the inhibition was 74% (active).
For `Cc1ccc(NC(=O)Cn2sc3ccccc3c2=O)cc1`, the inhibition was 107% (active).
For `O=C(CN1CCN(c2ccc(O)cc2)CC1)Nc1cc(S(=O)(=O)N2CCOCC2)ccc1Cl`, the inhibition was 50% (active).
For `COc1cccc(C(=O)Nc2nnc(S(=O)(=O)N(C)c3ccccc3)s2)c1`, the inhibition was 73.6% (active).
For `COc1cccc(C(=O)Nc2nnc(S(=O)(=O)N3CCCCC3)s2)c1`, the inhibition was 76.5% (active).
With `COc1cccc(C(=O)Nc2nnc(S(=O)(=O)N3CCOCC3)s2)c1` the inhibition was 81% (active).
In the case of `CCOC(=O)C1=C(c2ccc(OC)cc2)C(=O)c2ccccc2C1=O`, the inhibition is reported as 82.8% (active).
In the case of `CCN1CCCC1CNC(=O)c1ccc2c(c1)NC(=O)/C(=C\c1ccccc1F)S2` (centres undefined), the inhibition is reported as 110% (active).
For `Cc1cccc(C(=O)Nc2nnc(S(=O)(=O)N3CCCCCC3)s2)c1`, the inhibition was 52.1% (active).
In the case of `O=C(Nc1nnc(S(=O)(=O)N2CCOCC2)s1)c1cccc(Br)c1`, the inhibition is reported as 60.9% (active).
In the case of `O=C(Nc1nnc(S(=O)(=O)N2CCCCCC2)s1)c1cccc(Br)c1`, the inhibition is reported as 55.3% (active).
With `COc1c(O)ccc2c1CN1CCc3cc4c(cc3C1C2)OCO4` (centres undefined) the inhibition was 71.4% (active).
In the case of `O=C1C=CC(=O)N1c1ccc(N2CCCCC2)cc1`, the inhibition is reported as 63.8% (active).
In the case of `COc1ccc(CC(=O)NCC(=O)N/N=C/c2cc(Br)ccc2OC)cc1`, the inhibition is reported as 70.9% (active).
In the case of `O=C(Nc1nc(-c2ccncc2)cs1)C1COc2ccccc2O1` (centres undefined), the inhibition is reported as 52.1% (active).
`O=C1/C(=C\c2ccc([N+](=O)[O-])cc2)CS(=O)(=O)C/C1=C/c1ccc([N+](=O)[O-])cc1` was tested, and the inhibition was 56.5% (active).
In the case of `O=[N+]([O-])c1c(NCCO)cc(Sc2nc3ccccc3s2)c2nonc12`, the inhibition is reported as 68.6% (active).
`CCN(CC)c1ccc2oc(=O)c(C)nc2c1` was tested, and the inhibition was 97.5% (active).
In the case of `CCSc1nnc(NC(=O)c2ccc(C)cc2)s1`, the inhibition is reported as 75.1% (active).
In the case of `Cc1ccnc(-n2sc3ccccc3c2=O)n1`, the inhibition is reported as 54.5% (active).
In the case of `Cc1ccc(/C=C/C(=O)Nc2ccc([N+](=O)[O-])c(NC(=O)/C=C/c3ccc(C)o3)c2)o1`, the inhibition is reported as 65.5% (active).
In the case of `C=CCc1ccccc1OCC(=O)N/N=C/c1ccccc1OCC`, the inhibition is reported as 55.4% (active).
`CCOc1ccccc1/C=N/NC(=O)CNC(=O)COc1ccccc1` was tested, and the inhibition was 104% (active).
In the case of `O=C(NC1=CC(=O)c2ccccc2C1=O)c1ccccc1`, the inhibition is reported as 51.5% (active).
`COc1ccc(OCc2nnc3n2N=C(c2ccccc2)C(CC(=O)O)S3)cc1` (centres undefined) was tested, and the inhibition was 66.8% (active).
In the case of `OCCN1CCN(C(=S)c2ccc(-c3ccccc3)cc2)CC1`, the inhibition is reported as 50.8% (active).
For `O=c1[nH]c2ccccc2n2c(-c3ccccc3)nnc12`, the inhibition was 102% (active).
`Cn1c(-c2sccc2OCc2cccc(C(F)(F)F)c2)n[nH]c1=S` was tested, and the inhibition was 52.9% (active).

First: CSc1n[nH]c(=S)n1N
Second: COc1ccc(OCc2n[nH]c(=S)n2N)cc1
The inhibition of the first is lower: 19.9% for the first, 46.2% for the second.

Compared with `O=C(CSc1cccc2cccnc12)N/N=C/c1cccnc1`, `O=C(N/N=C\c1cccc(Br)c1)c1ccccc1-n1cccc1` is higher in inhibition: 15.1% for the first, 32% for the second.

Compared with `O=C(CCn1nnc2ccccc21)OCC(=O)c1ccc([N+](=O)[O-])cc1`, `Cn1c(CCC(=O)OCC(=O)NCc2ccccc2Cl)nc(=O)c2ccccc21` is higher in inhibition: 12.8% for the first, 37.4% for the second.

First: O=C1OC(Oc2ccc(Br)cc2)(c2ccccc2)c2ccccc21 (centres undefined)
Second: O=C(/C=C/c1ccco1)Nc1ccc(Oc2ccccc2)cc1
The inhibition of the first is lower: -21.5% for the first, -1.92% for the second.

Compared with `Cc1ccc(C(=O)/C=C/c2c(C)nn(-c3ccccc3)c2Cl)cc1`, `Cc1ccc(-c2nc3ccc(Cl)cn3c2Cc2ccccc2)cc1` is higher in inhibition: -5.72% for the first, 16% for the second.

First: Cc1cccc(-n2c(N)c(C(=O)N3CCN(C)CC3)sc2=S)c1
Second: N#Cc1ccccc1-n1c(N)c(C(=O)N2CCCC2)sc1=S
The inhibition of the first is higher: 45.5% for the first, 31% for the second.

Going from `CCc1c(C)[nH]c(=S)c(C#N)c1C` to `CCOC(=O)c1sc(NC(=O)CSc2nc(C)cc(C(F)(F)F)n2)c(C#N)c1C`, the inhibition falls from 46% to 29.8%.

First: CN1c2ccc(C=O)c3c(C=O)ccc(c23)N(C)C1(C)C
Second: COc1cc(OC)c(C(=O)Nc2ccc(N(C)C)cc2)cc1OC
The inhibition of the first is higher: 20.6% for the first, 15.6% for the second.

First: O=C(Nc1ccc(F)cc1)c1cc2c(s1)CCCC2
Second: O=C(Nc1sc2c(c1C(=O)O)CCC2)c1ccccc1F
The inhibition of the first is lower: 15.8% for the first, 33.8% for the second.

Compared with `O=C(CN1CCN(c2ccc(O)cc2)CC1)Nc1ccc(-c2ccccc2)cc1`, `O=[N+]([O-])c1ccc(N2CCN(c3ccc(O)cc3)CC2)c(Cl)c1` is lower in inhibition: 22.2% for the first, 8.94% for the second.

Compared with `COCCNC(=S)Nc1cc(S(=O)(=O)N2CCOCC2)ccc1N1CCCCC1`, `O=C(Nc1ccc(S(=O)(=O)N2CCOCC2)cc1)c1ccc2ncsc2c1` is lower in inhibition: 44.5% for the first, 12.6% for the second.

Compared with `COc1ccc(Cl)cc1NC(=O)CN(C)C(=O)CCCc1c[nH]c2ccccc12`, `COc1ccc(C(=O)Nc2ccccc2C(=O)N/N=C/c2ccc(O)c(OC)c2)cc1` is lower in inhibition: 27.2% for the first, 26.4% for the second.

First: Nc1ccc(-c2nnc(-c3ccc(-c4ccccc4)cc3)o2)cc1
Second: COc1ccc(-c2nn(-c3ccccc3)cc2/C=N/Nc2ccccn2)cc1OC
The inhibition of the first is lower: 15.4% for the first, 20.9% for the second.

Going from `Cc1cccn2c(CN(C)C3CCCc4ccccc43)c(C(=O)N3CCOCC3)nc12` (centres undefined) to `CN1CCN(c2ccc(NC(=O)c3ccc4c(c3)OCCO4)cc2Cl)CC1`, the inhibition falls from 34.2% to 17.7%.

First: COc1cc(C(=S)NCc2ccccc2)cc(Br)c1O
Second: COc1cccc(NC(=O)NCc2ccc(F)cc2)c1
The inhibition of the first is higher: 39.6% for the first, -14.2% for the second.

Compared with `Oc1ccc(N=Cc2c(O)ccc3ccccc23)cc1`, `Oc1c(C=Nc2cccc3nsnc23)ccc2ccccc12` is higher in inhibition: 2.98% for the first, 27.2% for the second.

Compared with `COc1cc(C2CC(=O)N3CN(Cc4ccccc4)CSC3=C2C#N)ccc1OCc1ccccc1` (centres undefined), `O=c1oc2ccccc2cc1-c1cn(-c2ccccc2)c(=S)[nH]1` is higher in inhibition: 15.1% for the first, 18.8% for the second.

First: Cc1c(-c2ccccc2)n[nH]c1C(=O)N=Nc1c(O)[nH]c2ccccc12
Second: S=c1[nH]nc(-c2cc(-c3ccccc3)n[nH]2)n1/N=C/c1c2ccccc2cc2ccccc12
The inhibition of the first is higher: 38.1% for the first, -2.97% for the second.

Going from `Nc1ccc2nc3c(=O)[nH]c(=S)[nH]c3nc2c1` to `Nc1ccc2[nH]c(=S)sc2c1`, the inhibition rises from 23.1% to 35.6%.

Going from `Clc1ccc2c(c1)C1=C(C(c3ccncc3)O2)C(c2ccc(Br)cc2)n2ncnc2N1` (centres undefined) to `Cc1cc(Nc2ccc(Br)cc2)nc2ccccc12`, the inhibition falls from 42.4% to -14%.

Going from `CCOc1cccc(/C=N/N2C(=O)CSC2=S)c1O` to `CCOc1ccc(-n2c(N)c(C(=O)NCC3CCCO3)sc2=S)cc1` (centres undefined), the inhibition rises from 10.3% to 24.8%.

First: NC(=O)c1c(Nc2nc3c(F)cccc3s2)sc2c1CCCC2
Second: O=c1c2c(nc3cc(-c4cccc(Cl)c4)[nH]n13)CCCC2
The inhibition of the first is lower: 2.29% for the first, 41.6% for the second.

Compared with `C#CCOCCOCCOCCNc1nc(N2CCN(C(=O)CCCCCCCCCCNC(=O)Cn3cc(CCCCCN)nn3)CC2)nc(N2CCN(C(=O)CCCCCCCCCCNC(=O)[C@H](CO)n3cc(CCCSC)nn3)CC2)n1`, `COC(=O)CCCC1=CC2=CC(=O)C(C)(OC(=O)c3cccs3)C(=O)C2=CN1CC(C)C` (centres undefined) is higher in inhibition: -12.8% for the first, 2.11% for the second.

Compared with `S=C(NN=Cc1ccccn1)Nc1ccccn1`, `O=C(CSc1nnc(SCc2ccc(Cl)cc2)s1)N/N=C/c1ccccc1Cl` is lower in inhibition: 39.7% for the first, 30.5% for the second.

First: Cc1ccc(-c2cn3cc(C)ccc3n2)cc1
Second: Cc1ccc2nc(-c3ccc(Br)cc3)cn2c1
The inhibition of the first is higher: 40.7% for the first, 40.1% for the second.

First: COC(=O)c1sc(=S)n(-c2ccccc2)c1N
Second: S=c1[nH]nc(-c2cc(-c3ccsc3)n[nH]2)n1-c1ccccc1
The inhibition of the first is higher: 17% for the first, 12.6% for the second.

First: Cn1sc(=O)c2cc(S(=O)(=O)NC3CC3)ccc21
Second: COCCN1C=C2C(=O)C(C)(OC(=O)C3CCCC3)C(=O)C=C2C=C1c1ccsc1 (centres undefined)
The inhibition of the first is higher: 40% for the first, 29.9% for the second.

First: COc1ccc(Cl)cc1-n1c(=S)sc2c(=O)n(-c3ccc(F)cc3)c(SCC(=O)O)nc21
Second: COc1ccc(-n2c(C)cc(C(=O)CSc3nnc(-c4cccs4)o3)c2C)cc1
The inhibition of the first is higher: 34.5% for the first, 14.3% for the second.

Going from `CCOc1ccccc1Nc1ccc2nonc2c1[N+](=O)[O-]` to `Cc1ccc(OCC(=O)Nc2ccccc2Sc2ccc(Cl)cc2)c([N+](=O)[O-])n1`, the inhibition falls from 45.4% to 40.8%.

Compared with `Cc1ccc2nc(-c3cccc(Br)c3)cc(C(=O)Nn3cnnc3)c2c1`, `COc1ccc(C(=O)Nc2cc(C)c(NC(=O)c3ccccc3OC)cn2)cc1` is lower in inhibition: 27.5% for the first, 15.4% for the second.

Compared with `CCc1cc(C(N)=O)c(NC(=O)c2ccc(OC)cc2)s1`, `CCc1c(C)sc(NC(=O)c2cccs2)c1C(N)=O` is higher in inhibition: 16% for the first, 16.4% for the second.

Compared with `CC(C)(C)c1nnc(NC(=O)C2c3ccccc3Oc3ccccc32)s1`, `O=C(COc1ccccc1)Nc1nonc1NC(=O)COc1ccccc1` is lower in inhibition: 27.4% for the first, 19.8% for the second.

Compared with `CC1=CC(C)(C)Nc2ccc(OC(=O)CN3C(=O)C4CCCCC4C3=O)cc21` (centres undefined), `C=C1c2cccc(OC)c2O[C@H](C(=O)OCC)[C@@H]1CCCCCC` is lower in inhibition: 12.7% for the first, -4.41% for the second.

Compared with `Oc1c(CN2CCOCC2)ccc(CN2CCOCC2)c1O`, `Cc1cc(Nc2ccc(Cl)cc2)nc(N2CCOCC2)n1` is lower in inhibition: 31.4% for the first, 11.2% for the second.

First: Cc1nc([N+](=O)[O-])nn1C12CC3CC(CC(Br)(C3)C1)C2
Second: Cc1nc(N2CCOCC2)sc1C(=O)NN
The inhibition of the first is lower: 26.5% for the first, 27.4% for the second.

First: CCC(=C/c1sc2ccc3ccccc3c2[n+]1C)/C=C1\Sc2ccc3ccccc3c2N1C
Second: Cn1c(-c2ccco2)nc2cc3ccccc3cc21
The inhibition of the first is lower: -4.66% for the first, 22.1% for the second.

First: O=C(Nc1ccc(OC(F)(F)F)cc1)c1ccc2c(c1)no[n+]2[O-]
Second: COC(=O)CCc1sc(Nc2ccc(Br)cc2)nc1-c1ccc(OC)cc1
The inhibition of the first is higher: 10.5% for the first, -3.8% for the second.

Going from `COc1ccc(Nc2cc(Sc3ccc(OC)cc3)ncn2)cc1` to `COCCNC(=O)Nc1ccc2nc(-c3ccco3)c(-c3ccco3)nc2c1`, the inhibition rises from 26.3% to 34.8%.

First: O=[N+]([O-])c1ccc(C=Nc2ccc(Cl)cc2Cl)s1
Second: Cc1cc(N)n2nc(-c3ccc(C(C)(C)C)cc3)cc2n1
The inhibition of the first is lower: 4.17% for the first, 29.4% for the second.
